Only some compounds are listed: those with a hit (about 9.2% of all), similar ones and a draw of the others.
HTT ATP protect: qHTS Multiplex Assay to Identify Dual Action Probes in a Cell Model of Huntington: Cytoprotection (ATP) | PC12 HTT-Q103 induced, cytoprotection, ATP luminescence, 40 h | Potency, µM (series often up to 56.4 µM), for inactives: cytoprotection (ATP increase), usual class: activators | hit rate 0.14% among 230,000 | AID 1471, 2008; active = well fitted curve in the direction sought with a large enough effect; inconclusive = small, poorly fitted or top-dose-only effect, or another doubt; inactive = no such curve, though single readings can be large; an effect the other way counts as inactive or inconclusive; also: % of control where 0% means no effect; nearly all actives have a fitted effect of over 45% in size
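ATP quantification (ATPlite) reports survival of PC12 cells in which tebufenozide, 100 nM final, switches on Htt exon 1 with 103 glutamines linked to GFP; compounds are titrated.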
HTT aggregate: qHTS Multiplex Assay to Identify Dual Action Probes in a Cell Model of Huntington: Aggregate Formation (GFP). Potency, µM (doses to about 46.1 µM), inactives show at the highest dose activity change, negative = inhibition, actives largely listed as inhibitors. PC12 HttQ103-GFP aggregates, Acumen cytometry, 40 h. hit rate 1.1% among 220,000. AID 1688, 2009; active = well fitted curve in the direction sought with a large enough effect; inconclusive = small, poorly fitted or top-dose-only effect, or another doubt; inactive = no such curve, though single readings can be large; an effect the other way counts as inactive or inconclusive; also: % is scaled to controls: 0 for no effect and ±100 for the full control effect; nearly all actives have a fitted effect of over 60% in size
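Inducible Q103 Huntingtin exon 1–GFP PC12 line, 1500 cells/well in phenol red free DMEM with 5% equine and 5% calf serum. Tebufenozide 100 nM induced expression; compounds titrated; aggregates quantified by cytometry.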
JMJD2E inh: qHTS Assay for Inhibitors of Human Jumonji Domain Containing 2E (JMJD2E) | Potency, µM (doses to about 57.1 µM), inactives show at the highest dose activity change, negative = inhibition, actives largely listed as inhibitors | hit rate 1.6% among 230,000 | JMJD2E catalytic domain, FDH-coupled NADH fluorescence (FDH is formaldehyde dehydrogenase) | Lysine-specific demethylase 4E (Homo sapiens), B2RXH2;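 also: 0% = wells with enzyme and -100% = buffer wells without enzyme; nearly all actives have a fitted effect of over 50% in size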
Lamin A splicing: qHTS Assay for Modulators of Lamin A Splicing; HeLa LMNA splicing GFP/RFP minigene ratio, 48 h; Potency, µM (top dose mostly 46.1 µM), inactives show top-dose ratio change, negative = inhibition, most hits filed as inhibitors; hit rate 0.01% among 200,000; active = well fitted inhibition curve with a large enough effect in the signal ratio, with a control signal flat, not every such curve was filed as active; inconclusive = small, poorly fitted or top-dose-only effect, or effect the other way, or a change in a side signal; the % refers to the signal ratio; also: % is scaled to controls: 0 for no effect and ±100 for the full control effect
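S3 HeLa cells stably expressing lamin A-EGFP splicing minigene plus DsRed2, 600 cells/well, 48 h compound exposure at 37C. Laser-scanning cytometry; analysed as GFP (500-530 nm)/RFP (575-640 nm) total intensity ratio; 0.5% DMSO vehicle.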
HPGD block: qHTS Assay for Inhibitors of HPGD (15-Hydroxyprostaglandin Dehydrogenase) | 15-hydroxyprostaglandin dehydrogenase [NAD(+)] (Homo sapiens), P15428 | purified HPGD, NADH fluorescence kinetic, PGE2 substrate | Potency, µM, inactives show at the highest dose activity change, negative = inhibition, actives largely listed as inhibitors | hit rate 4.3% among 150,000 | AID 894, 2007; also: % is scaled to controls: 0 for no effect and ±100 for the full control effect
Target sequence (P15428 whole entry, looked up): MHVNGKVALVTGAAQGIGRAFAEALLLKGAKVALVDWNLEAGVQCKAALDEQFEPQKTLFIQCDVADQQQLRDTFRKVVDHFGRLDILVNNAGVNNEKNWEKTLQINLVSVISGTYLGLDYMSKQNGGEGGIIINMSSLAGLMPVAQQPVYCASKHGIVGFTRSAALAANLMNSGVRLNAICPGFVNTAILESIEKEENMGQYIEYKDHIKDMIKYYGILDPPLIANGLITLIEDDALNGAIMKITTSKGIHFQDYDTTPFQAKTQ
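20 nM HPGD preincubated 15 min at room temperature with compound in 50 mM Tris-HCl pH 8, 0.01% Tween 20. Started with 1 mM NAD+ and 30 uM prostaglandin E2; NADH fluorescence (360/450 nm) read 5 times over 30-s intervals, last minus first.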
ALDH1A1 inh: qHTS Assay for Inhibitors of Aldehyde Dehydrogenase 1 (ALDH1A1). Aldehyde dehydrogenase 1A1 (Homo sapiens), P00352. Purified ALDH1A1, NADH fluorescence, propionaldehyde substrate. Potency, µM (highest dose often 75.3 µM), for inactives: at the top dose activity, negative = inhibition, most hits filed as inhibitors. hit rate 7.3% among 220,000;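 also: plate controls were no enzyme wells and a reference inhibitor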
Target sequence (P00352 whole entry, looked up): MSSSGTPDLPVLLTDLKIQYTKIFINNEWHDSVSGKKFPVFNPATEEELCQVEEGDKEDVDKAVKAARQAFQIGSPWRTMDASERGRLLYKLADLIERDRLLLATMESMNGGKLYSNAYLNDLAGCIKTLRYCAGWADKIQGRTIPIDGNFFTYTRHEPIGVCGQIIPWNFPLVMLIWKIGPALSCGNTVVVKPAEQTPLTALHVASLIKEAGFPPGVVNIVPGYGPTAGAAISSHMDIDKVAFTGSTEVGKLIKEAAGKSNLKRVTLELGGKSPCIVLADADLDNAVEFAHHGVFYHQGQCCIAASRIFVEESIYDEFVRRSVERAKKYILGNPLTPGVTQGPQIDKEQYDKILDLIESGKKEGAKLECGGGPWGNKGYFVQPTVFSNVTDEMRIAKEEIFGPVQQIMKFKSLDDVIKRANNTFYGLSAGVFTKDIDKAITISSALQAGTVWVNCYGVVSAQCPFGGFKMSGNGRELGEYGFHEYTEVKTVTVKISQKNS
* = called active by the depositor; [ ] = dose if it differs, or a comment. Unless noted, calls follow the shape of the dose curve; as a rule, active = well fitted inhibition curve with a large enough effect (not every such curve was filed as active); inconclusive = small, poorly fitted or top-dose-only effect, or another doubt; inactive = no such curve, though single readings can be large or run the other way. Potency is read from the fitted curve at half-maximal effect.

Screening O=[N+]([O-])c1ccc(/C=N/Nc2nc(N3CCOCC3)nc(N3CCOCC3)n2)cc1 returned HTT ATP protect inconclusive, HTT aggregate inconclusive, JMJD2E inh -2%, Lamin A splicing 18%[46 µM] and ALDH1A1 inh 0%.
CC1CCCC(C)N1C(=O)COc1ccccc1F (centres undefined) was read as JMJD2E inh 3%, Lamin A splicing 5%[46 µM] and ALDH1A1 inh 6%.
`Cc1cc(-c2nnc(CCC(=O)N(CC3CCC3)CC3CCCO3)o2)no1` (centres undefined) gave HTT ATP protect -2%[10 µM], HTT aggregate -19%[9.22 µM], JMJD2E inh 7% and ALDH1A1 inh 10%.
For Cc1cccc(-n2c(=O)[nH]c3c(C(N)=O)nc(-c4ccccc4Cl)nc32)c1 the results were HTT ATP protect -31%, HTT aggregate -20%, JMJD2E inh 1.8µM*, Lamin A splicing 1%, HPGD block inconclusive and ALDH1A1 inh 4%.
For Cc1ccc(C(C(=O)NC2CCCCC2)N(Cc2cccnc2)C(=O)C2COc3ccccc3O2)o1 (centres undefined) the results were HTT ATP protect -24%[10 µM], HTT aggregate 24%, JMJD2E inh -4%, Lamin A splicing -1%, HPGD block -8% and ALDH1A1 inh 13µM*.
Screening COc1cc(S(=O)(=O)Nc2ccccc2)ccc1N=Cc1c(C)[nH]n(-c2ccc(C)cc2)c1=O returned HTT ATP protect 6%[10 µM], HTT aggregate -4%, JMJD2E inh 2%, Lamin A splicing -23%, HPGD block -19% and ALDH1A1 inh -3%.
For CCOc1ccc(NC(=S)Nc2cc(-c3ccccc3)[nH]n2)cc1 the results were HTT ATP protect -57%, HTT aggregate 2%, JMJD2E inh 6%, Lamin A splicing 8%, HPGD block -15% and ALDH1A1 inh 13µM*.
`O=C(O)c1ccccc1SC1CC(=O)N(c2ccc3c(c2)OCO3)C1=O` (centres undefined) gave HTT ATP protect 11%, HTT aggregate -8%, JMJD2E inh -4%, Lamin A splicing inconclusive and ALDH1A1 inh 1.3µM*.
`NS(=O)(=O)c1ccc(NC(=S)N2CCN(Cc3ccc(Cl)c(Cl)c3)CC2)cc1` gave HTT ATP protect -40%, HTT aggregate 22µM*, JMJD2E inh 11% and ALDH1A1 inh 7%.
For CC(C)c1ccccc1S(=O)c1ccccc1C(C)(C)O (centres undefined) the results were HTT ATP protect 9%[10 µM], HPGD block -3% and ALDH1A1 inh 24%[13.5 µM].
C[C@@H]1C[C@@H]([C@@H](C)CC2CC(=O)NC(=O)C2)C(=O)[C@@H](C)C1 was read as HTT ATP protect -123%, HPGD block -5% and ALDH1A1 inh -12%.
`COc1ccc(Cn2cc([N+](=O)[O-])nc2C)cc1[N+](=O)[O-]` gave HTT ATP protect 24%[10 µM], HTT aggregate 9%[9.22 µM] and JMJD2E inh -5%.
`CC(NC(=O)/C(=C\c1cccc([N+](=O)[O-])c1)NC(=O)c1ccco1)C(=O)O` (centres undefined) gave HTT ATP protect 29%, HTT aggregate -1%, JMJD2E inh -7%, Lamin A splicing 8%[0.0737 µM], HPGD block 28µM* and ALDH1A1 inh 6.3µM*.
For O=C1NCCCN1Cc1ccc(F)cc1Cl the results were HTT ATP protect -12%[0.074 µM], HTT aggregate 6%, JMJD2E inh 12%, Lamin A splicing -2%, HPGD block -20% and ALDH1A1 inh 4.5µM*.
CCOc1ccccc1N(CC)C(=O)Cn1ncc2c([nH]c3ccccc32)c1=O was read as Lamin A splicing 2%[46 µM].
`NC(=S)n1[nH]c(-c2ccc([N+](=O)[O-])cc2)c(N=Nc2cccc([N+](=O)[O-])c2)c1=O` gave HTT ATP protect -121%, HTT aggregate 13µM*, JMJD2E inh inconclusive, Lamin A splicing inconclusive and ALDH1A1 inh 25µM*.
For CCN1C(=O)c2cccc3c(NC(=O)c4ccc(S(=O)(=O)N(C)C)cc4)ccc1c23 the results were HTT ATP protect 4%[1.9 µM], HTT aggregate 5%, JMJD2E inh -4%, Lamin A splicing inconclusive, HPGD block -11% and ALDH1A1 inh 2.8µM*.
`Cc1nnc(SCC(=O)Nc2cccc(S(=O)(=O)N(C)c3ccccc3)c2)s1` gave HTT ATP protect 21%[10 µM], HTT aggregate -8%, JMJD2E inh 3%, Lamin A splicing inconclusive, HPGD block 0.022µM* and ALDH1A1 inh -2%.
O=C(CSc1ccc(-c2ccco2)nn1)NC1CCCCC1 was read as HTT ATP protect -49%, HTT aggregate -6%, JMJD2E inh inconclusive and ALDH1A1 inh 4µM*.
`C[C@@]1(CO)[C@H](O)CC[C@]2(C)[C@@H]1CC[C@H]1C[C@H]3C[C@]12CC[C@]3(O)COC(=O)CN` gave HTT ATP protect -18%[10 µM], HPGD block -8% and ALDH1A1 inh 0%[13.5 µM].
For Cc1cc(C)c(S(C)(=O)=O)c(Oc2cccc(C(F)(F)F)c2)n1 the results were HTT ATP protect -49%[1.9 µM], HTT aggregate 16%[9.22 µM], JMJD2E inh inconclusive and ALDH1A1 inh inconclusive.
CC[C@@H]1/C=C(\C)C[C@H](C)C[C@H](OC)[C@H]2O[C@@](O)(C(=O)C(=O)N3CCCC[C@H]3C(=O)O[C@H](/C(C)=C/[C@@H]3CC[C@H](Cl)[C@H](OC)C3)[C@H](C)[C@@H](O)CC1=O)[C@H](C)C[C@@H]2OC was read as HTT ATP protect 7% and HTT aggregate -8%.
For COc1ccc(NC(=O)C2CCN(c3nnnn3-c3ccccc3)CC2)cc1 the results were HTT ATP protect -2%, HTT aggregate 13%, JMJD2E inh 3%, Lamin A splicing -9%, HPGD block -8% and ALDH1A1 inh 13µM*.
`O=C(COC(=O)CCc1ccccc1)NC12CC3CC(CC(C3)C1)C2` gave HTT ATP protect 30%[10 µM], HTT aggregate -6%, JMJD2E inh 7%, Lamin A splicing 3%[46 µM] and ALDH1A1 inh -9%.
`C[C@@]12CC(=O)[C@@H]3[C@@H](CCC4=CC(=O)CC[C@]43C)[C@@H]1CC=C2CC(=O)O` gave HTT ATP protect -5%[10 µM], HPGD block -6% and ALDH1A1 inh 6%[13.5 µM].
Cc1csc(SCC(=O)Nc2cc(S(=O)(=O)N3CCCC3)ccc2Cl)n1 was read as HTT ATP protect -13%, HTT aggregate -3%, JMJD2E inh -5%, Lamin A splicing 6%, HPGD block 0% and ALDH1A1 inh 1.3µM*.

Screening results: PubChem BioAssay, National Center for Advancing Translational Sciences (NCATS)
